# Bioassay records as filed in PubChem BioAssay.
# This is one part of a sample in which hits are shown more often than they occur.
# Shiga inhibitor: blocks Shiga toxin action in Vero cells | hit rate 9.2% among 290,000 | AID 2315 | inhibition, % at 38.7 µM | Vero cells, Shiga toxin protein synthesis inhibition reporter; in the data active = inhibition mostly above about 28%, no sharp cut-off; inactive = mostly below about 43%; also: 0% is about no effect
# TbPYK inhibitor: blocks Trypanosoma brucei pyruvate kinase | TbPYK enzyme, Kinase-Glo Plus ATP luminescence, 45 min | Potency, µM (series often up to 76.8 µM), for the others: at the highest dose activity, negative = inhibition, usual class: inhibitors | hit rate 0.12% among 410,000 | AID 624173; also: potency is read from the fitted curve at half-maximal effect; % is scaled to controls: 0 for no effect and ±100 for the full control effect; nearly all actives have a fitted effect of over 50% in size
#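 Glycolytic pyruvate kinase of T. brucei was incubated with substrate, test compound and 130 uM ADP for 45 minutes at room temperature. Luminescent Kinase-Glo Plus signal was measured after 10 minutes.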
# FBPA Giardia inh: inhibitors of Giardia lamblia fructose-1,6-bisphosphate aldolase. A8B2U2. hit rate 0.71% among 290,000. AID 2451. purified Giardia FBPA. Potency, µM (doses to about 59.6 µM), without a hit: at the highest dose activity, negative = inhibition, most hits filed as inhibitors; also: potency is read from the fitted curve at half-maximal effect; % is scaled to controls: 0 for no effect and ±100 for the full control effect; nearly all actives have a fitted effect of over 55% in size
#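 40 nM FBPA preincubated 10 min at RT with compound (up to 57.5 uM final), then substrate plus GAPDH/TPI/NAD/arsenate coupling and diaphorase/resazurin added. Fluorescence read after 20 min at RT, 525/598 nm.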
# CHX counter: counter-screen for Shiga toxin inhibitors: cycloheximide protein synthesis inhibition; cell reporter, cycloheximide protein synthesis inhibition counterscreen; max response, %; hit rate 12% among 300,000; AID 2314; in the data active = max response mostly above about 13%, no sharp cut-off; inactive = mostly below about 14%; also: read at 38.3 µM for the half of the compounds with a filed dose; 0% is about no effect
# LmPK inhibitor: inhibitors of Leishmania mexicana pyruvate kinase; Q27686; purified LmPK, Kinase-Glo ATP luminescence, 1 h; Potency, µM (doses to about 57.5 µM), for inactives: at the top dose activity change, negative = inhibition, hits mostly inhibitors; hit rate 0.37% among 290,000; AID 1721; also: potency is read from the fitted curve at half-maximal effect; % is scaled to controls: 0 for no effect and ±100 for the full control effect
# Target sequence (Q27686 whole entry, looked up): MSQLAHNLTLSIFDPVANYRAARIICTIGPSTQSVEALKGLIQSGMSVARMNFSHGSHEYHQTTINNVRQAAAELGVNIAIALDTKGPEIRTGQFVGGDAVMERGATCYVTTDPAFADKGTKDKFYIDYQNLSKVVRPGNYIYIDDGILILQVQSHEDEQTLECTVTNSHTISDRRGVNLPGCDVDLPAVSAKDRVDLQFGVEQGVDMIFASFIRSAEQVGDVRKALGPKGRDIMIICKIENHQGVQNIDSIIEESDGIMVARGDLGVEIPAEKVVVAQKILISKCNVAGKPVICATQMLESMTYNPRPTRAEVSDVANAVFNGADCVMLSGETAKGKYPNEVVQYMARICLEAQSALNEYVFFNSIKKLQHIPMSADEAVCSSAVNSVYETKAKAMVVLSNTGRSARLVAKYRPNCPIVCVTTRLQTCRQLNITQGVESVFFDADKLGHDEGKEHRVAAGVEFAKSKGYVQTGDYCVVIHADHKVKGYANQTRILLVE
#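 Screened at intermediate enzyme activity to detect both inhibitors and activators: LmPK at 0.1 nM, with a 0.5 nM enzyme column as activation reference. PEP 0.5 mM, ADP 0.1 mM; ATP detected by luminescence after 1 h.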
# Sm TGR block: blocks Schistosoma mansoni thioredoxin glutathione reductase. Q962Y6. purified TGR, DTNB reduction, TNB absorbance 405 nm. Potency, µM (highest dose often 114 µM), inactives show at the highest dose activity change, negative = inhibition, actives largely listed as inhibitors. hit rate 3% among 360,000; also: potency is read from the fitted curve at half-maximal effect; % is scaled to controls: 0 for no effect and ±100 for the full control effect; nearly all actives have a fitted effect of over 60% in size
#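 First, TGR (20 nM dispensed) and NADPH were mixed with compound. Second, a 15 min room-temperature incubation followed. Third, further NADPH and then DTNB were added to start the reaction. Finally, TNB absorbance was monitored kinetically.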
# * marks the source's active call; other numbers are inactive results; ? = inconclusive; . = no result shown; + = active, no number; [ ] = dose if it differs, or a comment. Unless noted, calls follow the shape of the dose curve; as a rule, active = well fitted curve in the direction sought with a large enough effect; inconclusive = small, poorly fitted or top-dose-only effect, or another doubt; inactive = no such curve, though single readings can be large; an effect the other way counts as inactive or inconclusive.
SMILES,Shiga inhibitor,TbPYK inhibitor,FBPA Giardia inh,CHX counter,LmPK inhibitor,Sm TGR block
CSCCCNC(=O)c1ccc(OC2CCN(CCc3ccccc3)CC2)cc1,93*,5%,2%,31*,7%,10%
CCOC(=O)C(CC)n1nnc2sc(-c3ccccc3)cc2c1=O (stereo not drawn),.,-2%,.,.,.,1%
CCOC(=O)N1CCN(Cc2nc(N)nc(Nc3ccc(Cl)cc3)n2)CC1,40,-2%,-1%,14*,7%,-26%
Cc1cc(=O)[nH]c(N/N=C/c2ccc([N+](=O)[O-])cc2)n1,18,.,-1%,8,-1%,9%
N#C/C(=C(/O)CN1CCCC1)c1nc(-c2ccccc2)cs1,120*,5%,?,33*,4%,-18%
Cc1cnc(NC(=O)Cc2c[nH]c3ccccc23)s1,53,-17%,17%,67*,9%,-3%
Cc1cccc(NC(=O)c2ccc3ccccc3n2)c1C,186*,-1%,-2%,23*,-14%,-18%
CCOc1ccc(OCc2ccc(C(=O)Nc3ccc(Cl)cn3)o2)cc1,34*,2%,-4%,15,2%,-1%
Cc1nc(-c2ccc(C)c(S(=O)(=O)N3CCC(C(=O)NCc4ccc(F)cc4)CC3)c2)no1,.,2%,.,.,.,3%
CCOc1ccc(NS(=O)(=O)c2ccc3[nH]c4c(c3c2)CCCCC4)cc1,.,-11%,.,.,.,-1%
CCOC(=O)c1c(C)oc2c1cc(O)c1ccccc12,108*,5%,-22%,35*,0%,-20%
O=C(Nc1ccc(F)cc1)Nc1nnc(-c2ccco2)s1,112*,4%,-1%,53*,-5%,-27%
CCC(C)/C=C(C)/C=C/C1=CC2=C(Cl)C(=O)C(C)(OC(C)=O)C(=O)C2=CO1 (stereo not drawn),24,1%,-5%,11*,-29%,-21%
O=C(COc1ccccc1/C=C1\SC(=S)NC1=O)Nc1ccc(F)cc1,.,0%,.,.,.,.
Cc1ccc(CN(C)C(=O)C2CCC(=O)N(CCc3ccccc3)C2)o1 (stereo not drawn),31*,?,-15%,20*,-5%,13µM*
O=C(O)/C=C/C(=O)Nc1ccccc1-c1ccccc1NC(=O)/C=C/C(=O)O,-5,-10%,-2%,-1,-1%,8.9µM*
CC1(C)N=C(N)N=C(N)N1c1ccc(Cl)cc1,.,1%,.,.,.,.
Cc1cc(-c2nnc(CCC(=O)N(C)Cc3ccsc3)o2)no1,34,1%,15%,21*,2%,24%
CCCc1cnc(N2CCN(C(=S)NC)CC2)nc1,66*,-8%,3%,44*,-2%,4%
CNc1cc(Cl)nc(SC)n1,18,0%,2%,1,-3%,12%
CSC1=N/C(=C\c2cccnc2)C(=O)N1c1ccccc1,24,2%,1%,27*,1%,0%
Cc1ccc(N=C/C(C(=O)C(F)(F)F)=C(\O)c2ccco2)cc1Cl,106*,1%,-2%,60*,0%,0%
CCOC(=O)N/N=C/c1cn(CCCOc2ccccc2)c2ccccc12,66*,0%,2%,46*,5%,2%
Cc1ccc2nc3sc(C(=O)Nc4ccc(F)cc4)cc3cc2c1,.,1%,.,.,.,-10%
O=S1(=O)N=C(N/N=C/c2ccco2)c2ccccc21,27,1%,?,6,10%[11.5 µM],-12%
SMILES,Shiga inhibitor,TbPYK inhibitor,FBPA Giardia inh,CHX counter,LmPK inhibitor,Sm TGR block
O=C(Cc1ccc(Br)cc1)OCC(=O)c1ccc[nH]1,.,10%,.,.,.,.
CCC(=O)Nc1ccc2nc(C3CC3)n(Cc3ccc(C(C)(C)C)cc3)c(=O)c2c1,90*,-21%,5%,57*,1%,0%
CC(C)(C)Sc1ccc([N+](=O)[O-])cc1C(=O)Nc1ccncc1,52*,-8%,0%,13,5%,12%
O=C(CCc1ccc(S(=O)(=O)NC2CCCCC2)cc1)NCc1cccnc1,31,4%,3%,15*,1%,4%
COc1ccc(-c2cc(C(=O)Nc3cc(C)ccc3O)no2)cc1OC,.,0%,.,.,.,9%
COc1ccc(NC(=O)CSc2ncc(-c3ccc(F)cc3)n2Cc2ccco2)cc1,11,1%,0%,-3,1%,3%
COc1cc2c(=O)c(C(=O)c3ccc(C)c(C)c3)cn(Cc3ccccc3F)c2cc1OC,.,8%,.,.,.,5%
Cc1cc(O)c(C(=O)/C=C/c2ccc(Cl)cc2)c(=O)o1,50*,6%,-8%,32*,4%,25µM*
C=CCn1cnc2c(nnn2-c2ccc(OC)c(OC)c2)c1=O,-5,-3%,3%,-1,-1%,-4%
COc1ccc(OC)c(CNc2ncc(-c3ccc(Cl)cc3)n2C)c1,.,0%,.,.,.,-2%
CC1=C(C(=O)Nc2ccc(F)c(F)c2)C(c2cccs2)NC(=S)N1 (stereo not drawn),1,-7%,2%,-4,3%,6%
Nc1ccc(C(=O)N/N=C/c2cccc(Oc3ccccc3)c2)cc1,33,-10%,-3%,30*,0%,0%
O=C(CCc1nnc(C2CCCCC2)o1)N1CCN(C2CCCCC2)CC1,-5,-2%,3%,-2,-10%,56µM*
Cc1ccccc1CN1CCN(CC(=O)NCc2ccco2)C1=O,-12,-5%,1%,5,1%,40µM*
CCOC(=O)CCN1C(=O)[C@H]2[C@H]3[C@H](O)[C@H](O)C/C(=N/OCC(C)C)[C@@H]3CC[C@@H]2C1=O,.,.,0%[12.9 µM],.,.,.
N/C(=N\OC(=O)c1ccco1)c1ccc(Cl)cc1,84*,-1%,-5%,62*,-26%,0%
COc1cc(/C=C2/C(=O)NN(c3cccc(Cl)c3)C2=O)cc(OC)c1O,-1,-15%,-18%,0,-1%,?
Fc1cccc(Cl)c1Cn1c(-c2cccs2)nc2ccccc21,.,-4%,.,.,.,1%
Cc1ccc(NCCC(=O)c2ccc(Cl)cc2)cc1,9,3%,?,-3,1%,6.3µM*
CCSc1nnc2c3cc(CC)ccc3n(C)c2n1,54,3%,17%,+,5%,7%
O=C(CSc1ncn[nH]1)N1CCCCC1,-7,10%,-1%,0,-4%,-6%
CN(CCC1CCOCC1)C(=O)c1cc(COc2c(F)cccc2F)on1,23,-6%,.,27*,2%,-2%
CCn1c(SCc2c(F)cccc2Cl)nnc1-c1ccco1,34*,-3%,-21%,12*,4%,?
Nc1c(-c2cccs2)cnn1-c1nc(-c2ccc(F)cc2)cs1,44*,-2%,2%,17*,1%,9%
